Data as given in the supplement of paper PMC3545927.
This is one part of the list. The hit rate among all sequences tested is not known here.

Target: furin, P09958
Assay: furin cleavage Z-score vs untreated control; higher = more cleavage, active = 3.5 or more, inactive = 1 or less, 8 variable residues between constant flanks
Outline: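 Purified furin digested bead-held 8-mer peptide–cDNA fusions at 1:10 enzyme:substrate in 0.01 ml of 50 mM HEPES pH 7.5 with CaCl2 and NaCl for 7.5, 15 or 30 min. The cleavage Z-score compares sequencing counts of released DNA with furin-free reactions on a log scale, with lowess adjustment and median absolute deviation scaling.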

Chain of furin, P09958 (P09958 whole entry): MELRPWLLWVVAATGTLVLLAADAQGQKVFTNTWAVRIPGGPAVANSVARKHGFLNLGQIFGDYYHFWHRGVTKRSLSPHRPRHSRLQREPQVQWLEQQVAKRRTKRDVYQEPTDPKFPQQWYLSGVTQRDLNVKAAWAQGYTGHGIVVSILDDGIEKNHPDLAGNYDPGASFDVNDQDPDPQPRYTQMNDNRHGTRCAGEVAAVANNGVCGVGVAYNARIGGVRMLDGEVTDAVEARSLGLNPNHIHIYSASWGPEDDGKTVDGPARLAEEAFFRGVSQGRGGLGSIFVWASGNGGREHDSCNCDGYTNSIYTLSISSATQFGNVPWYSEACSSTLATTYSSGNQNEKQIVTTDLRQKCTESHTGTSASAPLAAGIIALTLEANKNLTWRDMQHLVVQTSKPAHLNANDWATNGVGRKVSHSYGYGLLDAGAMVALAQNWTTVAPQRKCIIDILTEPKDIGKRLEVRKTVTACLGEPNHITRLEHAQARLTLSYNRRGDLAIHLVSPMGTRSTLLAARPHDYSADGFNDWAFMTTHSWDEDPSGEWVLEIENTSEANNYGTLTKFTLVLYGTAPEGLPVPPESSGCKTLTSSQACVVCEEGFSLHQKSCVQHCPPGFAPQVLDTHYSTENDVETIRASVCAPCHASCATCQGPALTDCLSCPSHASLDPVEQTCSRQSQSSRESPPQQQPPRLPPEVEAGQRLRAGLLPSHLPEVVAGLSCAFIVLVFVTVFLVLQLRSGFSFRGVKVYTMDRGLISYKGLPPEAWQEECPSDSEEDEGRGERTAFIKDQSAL

Sequence | furin cleavage Z-score (7.5 min) | furin cleavage Z-score (15 min) | furin cleavage Z-score (30 min)
CAMEEISQHLAGNASASA [HC5] | 1.45 | 0.702 (inactive) | -0.262 (inactive)
CAHLHAPTGSAGNASASA [HC774] | -0.0824 (inactive) | 0.739 (inactive) | 0.623 (inactive)
CAPQDVKFPGAGNASASA [HC170] | 0.0199 (inactive) | -1.23 (inactive) | 0.673 (inactive)
CAVEGEVQIVAGNASASA [HC688] | -0.863 (inactive) | -0.579 (inactive) | -0.88 (inactive)
CASITRMKRIAGNASASA [FS-719] | 6.03 (active) | 8.1 (active) | 7.63 (active)
CARSLRSWLIAGNASASA [FS-1974] | 0.545 (inactive) | 0.463 (inactive) | 0.528 (inactive)
CAERLRQKRIAGNASASA [FS-1194] | 4.13 (active) | 5.45 (active) | 4.4 (active)
CALHRRQKRIAGNASASA [FS-821] | 9.03 (active) | 10.1 (active) | 10.5 (active)
CASIARQKRIAGNASASA [FS-562] | 4.19 (active) | 2.74 | 5.27 (active)
CAMSTRKARIAGNASASA [FS-277] | 1.25 | 1.83 | -0.362 (inactive)
CAHQWISSECAGNASASA [HC1141] | -0.592 (inactive) | -1.1 (inactive) | 0.453 (inactive)
CAKWEYVVLLAGNASASA [HC518] | 0.0863 (inactive) | -1.74 (inactive) | -0.726 (inactive)
